# Results taken from PubChem BioAssay (EPA / NIEHS).
# Activity calls are given as the source filed them. Rule for the calls: active = hit-call score of the fitted dose curve at least 0.9, where 1 is the maximum; inactive = score below 0.9.
# Test: ATG_CMV_CIS: Attagene CIS-FACTORIAL HepG2 Assay for human CMV (Internal Marker) (AID 2282928);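 note: endpoint acts as a background internal control marker rather than a target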
# Settings: HepG2 CMV promoter reporter, transcription factor profiling; actives raise or lower the signal
# Description: ATG_CIS is a cell-based, multiplexed-readout assay that uses HepG2, a human liver cell line, with measurements taken at 24 hours after chemical dosing in a 24-well plate.ATG_CMV_CIS is one of 52 assay component(s) measured or calculated from the ATG_CIS assay. It is designed to make measurements of mRNA induction, a form of inducible reporter, as detected with fluorescence intensity signals by Reverse transcription polymerase chain reaction (RT-PCR) and Capillary electrophoresis technology.Data from the assay component ATG_CMV_CIS was analyzed into 1 assay endpoint. This assay endpoint, ATG_CMV_CIS, was analyzed with bidirectional fitting relative to DMSO as the negative control and baseline of activity. Using a type of inducible reporter, measures of mRNA for gain or loss-of-signal activity can be used to understand the background control at the transcription factor-level as they relate to the gene . Furthermore, this assay endpoint can be referred to as a secondary readout, because this assay has produced multiple assay endpoints where this one serves a background control function. To generalize the intended target to other relatable targets, this assay endpoint is annotated to the background measurement intended target family, where the subfamily is internal marker.
# Human liver HepG2 cells are transiently transfected with multiple reporter transcription units (MRTUs) in 6-well plates using FuGene 6 reagent (Roche; 3 ml FuGene/1 mg DNA). The MRTU constructs are regulated by a cis-regulating element (promoter). […] A major difference between the CIS and TRANS system is that in CIS activities of endogenous TFs are measured, whereas the TRANS assay evaluates changes in activities of exogenous, chimeric NR-Gal4 proteins. […] At the end of 24 hour incubation, total RNA was isolated using TriZol reagent (Invitrogen). The isolated RNA is then reverse-transcribed using oligo(dT) primer and Mo-MLV reverse transcriptase (Invitrogen) with DNAse I (Ambion) treatment for 30 min. The one-tenth of the produced cDNA was amplified by PCR using Taq DNA polymerase (Invitrogen) and two reporter sequence-specific primers. The PCR products were fluorescently labeled by primer extension with 6-arboxyfluorescein (6-FAM) 5'-labeled reporter sequence-specific primer (2 min at 95 C, 20 s at 68 C and 10 min at 72 C) and these products were digested with 5U of HpaI (New England Biolabs) for 2h at 37 C. The fragments were purified using Qiaquick PCR columns (Qiagen), analyzed on an ABI 3130xL genetic analyzer (Applied Biosystems) with peak positions identified by using a set of X-rhodamine (ROX)-labeled MapMarker1000 molecular weight standards (BioVentures). The raw capillary electrophoresis data was processed using Attagraph software (Attagene).
Compound,outcome,AC50
O=C(O)c1cccc(N(Cc2cccnc2)c2ccc(OC(F)F)c(OC(F)F)c2)c1,inactive,–
Nc1cccc(N)c1,inactive,–
On1ccccc1=S,inactive,–
CC(O)CN(CCN(CC(C)O)CC(C)O)CC(C)O (stereo not given),inactive,–
Nc1ccc(Nc2ccccc2)cc1,–,36.7 µM (active)
CC(=O)OCCC(C)C,inactive,–
CNCc1ccc(NC(=O)c2c[nH]c3c2C(=O)CCC3)cc1,inactive,–
CC(C)=CCCC(C)CCO (stereo not given),inactive,–
CC(=O)OC[C@H]1O[C@@](COC(C)=O)(O[C@H]2O[C@H](COC(C)=O)[C@@H](OC(C)=O)[C@H](OC(C)=O)[C@H]2OC(C)=O)[C@@H](OC(C)=O)[C@@H]1OC(C)=O,inactive,–
CC(C)=CCC/C(C)=C\CO,inactive,–
CC[C@H](C)C(=O)O[C@H]1C[C@@H](C)C=C2C=C[C@H](C)[C@H](CC[C@@H]3C[C@@H](O)CC(=O)O3)[C@H]21,inactive,–
CC(C)(O)c1coc(S(=O)(=O)NC(=O)Nc2c3c(cc4c2CCC4)CCC3)c1,inactive,–
CC(C)CC(C)(O)C#CC(C)(O)CC(C)C (stereo not given),inactive,–
CC[C@H]1OC(=O)[C@H](C)[C@@H](O[C@H]2C[C@@](C)(OC)[C@@H](O)[C@H](C)O2)[C@H](C)[C@@H](O[C@@H]2O[C@H](C)C[C@H](N(C)C)[C@H]2O)[C@](C)(O)C[C@@H](C)C(=O)[C@H](C)[C@@H](O)[C@]1(C)O,inactive,–
Cc1[nH]cnc1C[C@H]1CCc2c(C)c3ccccc3n2C1=O,inactive,–
C[C@](N)(Cc1ccc(O)c(O)c1)C(=O)O,inactive,–
CC[C@H]1CC[C@H](NCc2cc3c(cc2OC)[C@H]2C[C@H]2C(=O)N3C)[C@H](c2ccccc2)N1,inactive,–
CCCCC(CC)COC(=O)c1ccc(C(=O)OCC(CC)CCCC)cc1 (stereo not given),inactive,–
Oc1ccc2c(c1)-c1ccccc1C2,–,4.28 µM (active)
CC(C)=CCCC(C)=CC=O,inactive,–

Compound,outcome,AC50
CC1(C)C(=O)N(Br)C(=O)N1Br,inactive,–
O=C(OC[C@H]1O[C@@H](OC(=O)c2cc(O)c(O)c(OC(=O)c3cc(O)c(O)c(O)c3)c2)[C@H](OC(=O)c2cc(O)c(O)c(OC(=O)c3cc(O)c(O)c(O)c3)c2)[C@@H](OC(=O)c2cc(O)c(O)c(OC(=O)c3cc(O)c(O)c(O)c3)c2)[C@@H]1OC(=O)c1cc(O)c(O)c(OC(=O)c2cc(O)c(O)c(O)c2)c1)c1cc(O)c(O)c(OC(=O)c2cc(O)c(O)c(O)c2)c1,inactive,–
COc1cccc(-c2ccc(/C=C\CN3CCCCCC3)cc2Cl)c1,inactive,–
Cc1ccc(S(=O)(=O)O)cc1C,inactive,–
O=C(NS(=O)(=O)/C=C/c1ccccc1)c1ccc(F)cc1Cl,inactive,–
COC(=O)c1c(Cl)c(Cl)c(C(=O)OC)c(Cl)c1Cl,inactive,–
CC1=CC(=O)CC(C)(C)C1,inactive,–
CCCCCCCCO,inactive,–
O=C(CCCCCCCCc1cccnc1)N1CCC(C=C(c2ccccc2)c2ccccc2)CC1,–,14 µM (active)
CCCC(=O)OCC,inactive,–
CCCN(C1CCN(C(=O)C2CCNCC2)CC1)[C@@H]1CCc2ccc(OC)cc2C1,inactive,–
CCc1cc(SCc2sc(-c3ccc(C(F)(F)F)cc3)nc2CN2CCN(c3ccc(OC)cc3)CC2)ccc1OCC(=O)O,inactive,–
O=C1OC(=O)C2C3C=CC(C3)C12 (stereo not given),inactive,–
Cc1c(-c2cccnc2)c2ccccc2n1CCCCC(=O)O,inactive,–
NC(=O)NO,inactive,–
CN(C)c1ccc(N=NS(=O)(=O)O)cc1,inactive,–
Cn1c(=O)c2c(ncn2C)n(C)c1=O,inactive,–
Cc1ccc(C)c(O)c1,inactive,–
CCCCCCCCCCCCc1ccccc1,inactive,–
CCCCCCc1ccc(O)cc1O,–,33.4 µM (active)
